Compounds without any hit were thinned out: in the full panel of roughly 83,000, 20% have a hit.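 Treatment: one concentration, 48 hours, 96-well format. Scoring: percent growth, with anything below 10 considered active.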 The source made the active and inactive calls.
What was measured:
Assay in all cases: NCI-60 one-dose screen, 48 h (100 = growth as untreated, 0 = no growth, -100 = all killed)
Details in all cases: 10 µM unless noted
NCI-H23 lung = system: NCI-H23 lung
NCI-H226 lung = system: NCI-H226 lung
NCI-H322M lung = system: NCI-H322M lung
HOP-62 NSCLC = system: HOP-62 NSCLC
NCI-H460 lung = system: NCI-H460 lung
NCI-H522 lung = system: NCI-H522 lung
A549/ATCC NSCLC = system: A549/ATCC NSCLC
786-0 renal = system: 786-0 renal
COLO 205 colon = system: COLO 205 colon
DU-145 prostate = system: DU-145 prostate
K-562 leukemia = system: K-562 leukemia
MALME-3M melanoma = system: MALME-3M melanoma
MDA-MB-231 breast = system: MDA-MB-231 breast
RXF 393 renal = system: RXF 393 renal
SF-268 CNS = system: SF-268 CNS
SF-295 CNS = system: SF-295 CNS
SF-539 CNS = system: SF-539 CNS
UACC-257 melanoma = system: UACC-257 melanoma
M14 melanoma = system: M14 melanoma

Measured: growth

CC(=O)CC(c1ccc([N+](=O)[O-])cc1)c1c(O)c2ccccc2oc1=O (configuration not stated)
inactive: NCI-H23 lung 106% | NCI-H226 lung 93.9% | NCI-H322M lung 98.7% | HOP-62 NSCLC 102% | NCI-H460 lung 104% | NCI-H522 lung 97.3% | A549/ATCC NSCLC 95.7% | 786-0 renal 95.4% | COLO 205 colon 112% | DU-145 prostate 106% | K-562 leukemia 104% | MALME-3M melanoma 98.3% | MDA-MB-231 breast 95.9% | RXF 393 renal 108% | SF-268 CNS 99% | SF-295 CNS 104% | SF-539 CNS 97.1% | UACC-257 melanoma 120%

COc1cc(/C=C/c2cc(/C=C/c3ccc(O)c(OC)c3)n(C(=O)Nc3ccc(F)c(Cl)c3)n2)ccc1O
inactive: NCI-H322M lung 12.6% | NCI-H522 lung 10.9% | MDA-MB-231 breast 12.2%
active: NCI-H23 lung -12.9% | NCI-H226 lung -4.32% | HOP-62 NSCLC -7.78% | NCI-H460 lung 4.43% | A549/ATCC NSCLC 5.9% | 786-0 renal -32.9% | COLO 205 colon -59.4% | DU-145 prostate -11.8% | K-562 leukemia -3.9% | MALME-3M melanoma -16.8% | RXF 393 renal -57.6% | SF-268 CNS 6.57% | SF-295 CNS -55.3% | SF-539 CNS -16.6% | UACC-257 melanoma -15.9% | M14 melanoma -21.9%

CCN1C(=O)N(CC)C2C1NN=c1s/c(=C\c3ccc(Br)cc3)c(=O)n12 (configuration not stated)
inactive: NCI-H23 lung 29.2% | NCI-H226 lung 50.7% | NCI-H322M lung 45.5% | HOP-62 NSCLC 23.8% | A549/ATCC NSCLC 19.7% | 786-0 renal 23.6% | MALME-3M melanoma 52.2% | MDA-MB-231 breast 25.9% | RXF 393 renal 40.5% | SF-268 CNS 36.1% | SF-295 CNS 17.4% | UACC-257 melanoma 23.5%
active: NCI-H460 lung 7.34% | NCI-H522 lung -49.9% | COLO 205 colon -34.6% | DU-145 prostate 6.46% | K-562 leukemia 4.55% | SF-539 CNS -5.08%

CCC(=O)OCc1ccc(OC)cc1
inactive: NCI-H23 lung 99% | NCI-H226 lung 101% | NCI-H322M lung 110% | HOP-62 NSCLC 109% | NCI-H460 lung 111% | NCI-H522 lung 106% | A549/ATCC NSCLC 107% | 786-0 renal 101% | COLO 205 colon 113% | DU-145 prostate 123% | K-562 leukemia 94.4% | MALME-3M melanoma 124% | MDA-MB-231 breast 101% | RXF 393 renal 118% | SF-268 CNS 115% | SF-295 CNS 101% | SF-539 CNS 93.5% | UACC-257 melanoma 96.6% | M14 melanoma 100%

CCN(CC)c1ccc2c(cc1=O)[C@@H](NC(C)=O)CCc1cc(OC)c(OC)c(OC)c1-2
active: NCI-H460 lung 3.44% | NCI-H522 lung -38.8% | COLO 205 colon -62.8% | DU-145 prostate -10.2% | K-562 leukemia 0.286% | SF-539 CNS -3.76%
inactive: NCI-H23 lung 49.5% | NCI-H226 lung 51% | NCI-H322M lung 30.9% | HOP-62 NSCLC 30.9% | A549/ATCC NSCLC 13.2% | 786-0 renal 15.6% | MALME-3M melanoma 99% | MDA-MB-231 breast 15.1% | RXF 393 renal 58.8% | SF-268 CNS 24.4% | SF-295 CNS 11.3% | UACC-257 melanoma 63.1%

C=C(C)[C@@H]1CC[C@]2(C(=O)O)CC[C@]3(C)[C@H](CC[C@@H]4[C@@]5(C)C[C@@H](CC#Cc6ccc(C(C)=O)s6)[C@H](O)C(C)(C)[C@@H]5CC[C@]43C)[C@@H]12
inactive: NCI-H23 lung 60.9% | NCI-H226 lung 77.1% | NCI-H322M lung 41.3% | HOP-62 NSCLC 50% | NCI-H460 lung 42.7% | NCI-H522 lung 26% | 786-0 renal 58.6% | COLO 205 colon 59.5% | DU-145 prostate 57.2% | K-562 leukemia 34.7% | MALME-3M melanoma 82.6% | MDA-MB-231 breast 91.9% | RXF 393 renal 74.3% | SF-268 CNS 61.6% | SF-295 CNS 48.9% | SF-539 CNS 83.4% | UACC-257 melanoma 40.2%
active: A549/ATCC NSCLC 6.44%

CC(C)[C@@]12C[C@@H](OC(=O)C3CO3)[C@@](C)(O1)[C@@H]1CC[C@@H](C)[C@H]1[C@@H]2OC(=O)/C=C/c1ccccc1 (some centres not stated)
inactive: NCI-H23 lung 85.9% | NCI-H226 lung 68.3% | NCI-H322M lung 83.9% | HOP-62 NSCLC 76.6% | NCI-H460 lung 101% | NCI-H522 lung 72.8% | A549/ATCC NSCLC 75.7% | 786-0 renal 95.5% | COLO 205 colon 107% | DU-145 prostate 107% | K-562 leukemia 105% | MALME-3M melanoma 84% | MDA-MB-231 breast 76.6% | RXF 393 renal 67% | SF-268 CNS 67.2% | SF-295 CNS 101% | SF-539 CNS 90.7% | UACC-257 melanoma 74.7%

C=C1C(=O)O[C@H]2[C@H]1CC/C(COC(=O)NCc1c[nH]c3ccc(OC)cc13)=C\CC[C@@]1(C)O[C@@H]21
active: NCI-H522 lung -72.8% | 786-0 renal -59.2% | COLO 205 colon -69.2% | DU-145 prostate -10.4% | K-562 leukemia 3.23% | MALME-3M melanoma -31% | MDA-MB-231 breast -6.78% | RXF 393 renal -93.3% | SF-539 CNS -23.3% | UACC-257 melanoma -16.3% | M14 melanoma -48%
inactive: NCI-H23 lung 51.6% | NCI-H226 lung 27.9% | NCI-H322M lung 84.9% | HOP-62 NSCLC 49.2% | NCI-H460 lung 33.7% | A549/ATCC NSCLC 29.6% | SF-268 CNS 45.2% | SF-295 CNS 63.5%
